Laboratory results as given in PubChem BioAssay (EPA / NIEHS).
Calls of active or inactive are those of the source. Rule for the calls: active = hit-call score of the fitted dose curve at least 0.9, where 1 is the maximum; inactive = score below 0.9.

Key:
Details in all cases: mRNA level, 48 h; actives raise or lower the signal
[1] = read-out: 3-Hydroxy-3-Methylglutaryl-CoA Synthase 2 (HMGCS2), HMGCS2 (gene 3158); test: LTEA_HepaRG_HMGCS2: Life Technologies and Expression Analysis (LTEA) Assay for 3-Hydroxy-3-Methylglutaryl-CoA Synthase 2 (HMGCS2) using HepaRG (AID 2283504)
How it was run: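 Differentiated human HepaRG cells were exposed in duplicate for 48 h in serum-free induction medium to eight concentrations (top 100 uM, half-log steps, 0.5% DMSO). HMGCS2 mRNA was quantified by TaqMan qRT-PCR, normalised to ACTB, GAPDH and POLR2A, then fitted bidirectionally against DMSO.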

HGF (gene 3082) = test: LTEA_HepaRG_HGF: Life Technologies and Expression Analysis (LTEA) Assay for Hepatocyte Growth Facto (HGF) using HepaRG (AID 2283505)
How it was run: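 Differentiated human HepaRG cells in serum-free induction medium were exposed in duplicate for 48 h to eight concentrations (top 100 uM, half-log steps, 0.5% DMSO). HGF mRNA was quantified by qRT-PCR, normalized to ACTB, GAPDH and POLR2A.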

[2] = read-out: Insulin Like Growth Factor 1 (IGF1), IGF1 (gene 3479); test: LTEA_HepaRG_IGF1: Life Technologies and Expression Analysis (LTEA) Assay for Insulin Like Growth Factor 1 (IGF1) using HepaRG (AID 2283506)
How it was run: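 Differentiated human HepaRG cells were dosed for 48 h in serum-free induction medium with 0.5% DMSO, eight half-log concentrations up to 100 uM, in duplicate. IGF1 mRNA was quantified by qRT-PCR normalized to ACTB, GAPDH, POLR2A; bidirectional fitting versus DMSO.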

[3] = read-out: Intercellular Adhesion Molecule 1 (ICAM1), ICAM1 (gene 3383); test: LTEA_HepaRG_ICAM1: Life Technologies and Expression Analysis (LTEA) Assay for Intercellular Adhesion Molecule 1 (ICAM1) using HepaRG (AID 2283507)
How it was run: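 Differentiated HepaRG cells in serum-free induction medium were exposed in duplicate for 48 h to eight half-log concentrations up to 100 uM in 0.5% DMSO. Transcript levels were measured by qRT-PCR normalized to ACTB, GAPDH and POLR2A; bidirectional fits relative to DMSO.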

[4] = read-out: Insulin-like growth factor-binding protein 1 (IGFBP1), IGFBP1 (gene 3484); test: LTEA_HepaRG_IGFBP1: Life Technologies and Expression Analysis (LTEA) Assay for Insulin-like growth factor-binding protein 1 (IGFBP1) using HepaRG (AID 2283508)
How it was run: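 Differentiated human HepaRG cells in serum-free induction medium were exposed in duplicate for 48 h to eight concentrations, top 100 uM with half-log dilutions, in 0.5% DMSO. Transcript levels came from qRT-PCR normalised to ACTB, GAPDH and POLR2A, fitted bidirectionally against DMSO.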

[5] = read-out: Interleukin 6 (IL6), IL6 (gene 3569); test: LTEA_HepaRG_IL6: Life Technologies and Expression Analysis (LTEA) Assay for Interleukin 6 (IL6) using HepaRG (AID 2283509)
How it was run: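 HepaRG cells exposed in duplicate for 48 h to eight half-log concentrations, top 100 uM, in 0.5% DMSO serum-free induction medium. mRNA measured by qRT-PCR, normalized to ACTB, GAPDH and POLR2A. Bidirectional fit versus DMSO.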

[6] = read-out: Interleukin 6 Receptor (IL6R), IL6R (gene 3570); test: LTEA_HepaRG_IL6R: Life Technologies and Expression Analysis (LTEA) Assay for Interleukin 6 Receptor (IL6R) using HepaRG (AID 2283510)
How it was run: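 Differentiated human HepaRG cells, plated 48 h then switched to serum-free induction medium, were dosed in duplicate for 48 h at eight half-log concentrations up to 100 uM in 0.5% DMSO. IL6R mRNA quantified by qRT-PCR, normalized to ACTB/GAPDH/POLR2A; bidirectional fit versus DMSO.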

[7] = read-out: Potassium channel subfamily K member 1 (KCNK1), KCNK1 (gene 3775); test: LTEA_HepaRG_KCNK1: Life Technologies and Expression Analysis (LTEA) Assay for Potassium channel subfamily K member 1 (KCNK1) using HepaRG (AID 2283511)
How it was run: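 Differentiated HepaRG cells, 48 h exposure in serum-free induction medium with 0.5% DMSO; 8 concentrations, half-log from 100 uM, duplicate. KCNK1 mRNA by qRT-PCR, normalized to ACTB, GAPDH, POLR2A; bidirectional fit vs DMSO.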

[8] = read-out: Keratin 19 (KRT19), KRT19 (gene 3880); test: LTEA_HepaRG_KRT19: Life Technologies and Expression Analysis (LTEA) Assay for Keratin 19 (KRT19) using HepaRG (AID 2283512)
How it was run: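 Differentiated human HepaRG cells, plated 48 h, were exposed in duplicate for 48 h in serum-free induction medium to eight half-log concentrations up to 100 uM in 0.5% DMSO. KRT19 mRNA was quantified by qRT-PCR, normalized to ACTB, GAPDH and POLR2A, and fitted bidirectionally versus DMSO.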

[9] = read-out: JUN Transcription Factor, JUN (gene 3725); test: LTEA_HepaRG_JUN: Life Technologies and Expression Analysis (LTEA) Assay for JUN Transcription Factor using HepaRG (AID 2283513)
How it was run: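 Differentiated HepaRG cells were exposed to chemicals for 48 h in serum-free induction medium, 8 concentrations from 100 uM in half-log steps, 0.5% DMSO vehicle, in duplicate. JUN mRNA was quantified by TaqMan qRT-PCR, normalized to ACTB, GAPDH, POLR2A.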

[10] = read-out: Lipase C (LIPC), LIPC (gene 3990); test: LTEA_HepaRG_LIPC: Life Technologies and Expression Analysis (LTEA) Assay for Lipase C (LIPC) using HepaRG (AID 2283514)
How it was run: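 HepaRG cells, 48 h after plating, treated in duplicate for 48 h in serum-free induction medium over 8 half-log concentrations from 100 uM, 0.5% DMSO. LIPC mRNA by TaqMan qRT-PCR normalized to ACTB/GAPDH/POLR2A; bidirectional fit versus DMSO.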

[11] = read-out: Lipoprotein lipase (LPL), LPL (gene 4023); test: LTEA_HepaRG_LPL: Life Technologies and Expression Analysis (LTEA) Assay for Lipoprotein lipase (LPL) using HepaRG (AID 2283515)
How it was run: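 Differentiated HepaRG cells, plated 48 h, then exposed 48 h in serum-free induction medium to 8 concentrations (top 100 uM, half-log steps) in 0.5% DMSO, duplicate. LPL mRNA measured by qRT-PCR, normalized to ACTB, GAPDH and POLR2A.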

[12] = read-out: matrix metalloproteinase-10 (MMP10), MMP10 (gene 4319); test: LTEA_HepaRG_MMP10: Life Technologies and Expression Analysis (LTEA) Assay for matrix metalloproteinase-10 (MMP10) using HepaRG (AID 2283517)
How it was run: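 Differentiated HepaRG cells in serum-free induction medium exposed 48 h in duplicate to 8-point half-log series up to 100 uM in 0.5% DMSO. mRNA quantified by qRT-PCR, normalised to ACTB, GAPDH, POLR2A; bidirectional fit versus DMSO.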

MYC, MYC (gene 4609) = test: LTEA_HepaRG_MYC: Life Technologies and Expression Analysis (LTEA) Assay for MYC using HepaRG (AID 2283518)
How it was run: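 Differentiated human HepaRG cells, plated 48 h then switched to serum-free induction medium, were exposed in duplicate for 48 h to 8-point half-log series up to 100 uM in 0.5% DMSO. MYC mRNA measured by qRT-PCR, normalized to ACTB/GAPDH/POLR2A.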

[13] = read-out: matrix metalloproteinase-3 (MMP3), MMP3 (gene 4314); test: LTEA_HepaRG_MMP3: Life Technologies and Expression Analysis (LTEA) Assay for matrix metalloproteinase-3 (MMP3) using HepaRG (AID 2283519)
How it was run: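 HepaRG cells (~100,000/well) in serum-free induction medium were dosed in duplicate for 48 h with an 8-point half-log series from 100 uM, 0.5% DMSO. MMP3 mRNA was quantified by Fluidigm TaqMan qRT-PCR, normalized to three housekeeping genes.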

[14] = read-out: Nuclear factor NF-kappa-B p105 subunit (Homo sapiens) (UniProt P19838); test: LTEA_HepaRG_NFKB1: Life Technologies and Expression Analysis (LTEA) Assay for Nuclear Factor Kappa B Subunit 1 (NFKB1) using HepaRG (AID 2283521);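 note: TaqMan qRT-PCR transcript normalised to ACTB GAPDH and POLR2A housekeeping genes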
How it was run: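 Differentiated human HepaRG cells in serum-free induction medium with 0.5% DMSO were exposed for 48 h to eight half-log concentrations, top 100 uM, in duplicate. NFKB1 mRNA measured by Fluidigm TaqMan qRT-PCR, normalised to ACTB, GAPDH and POLR2A; bidirectional fit versus DMSO.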

[15] = read-out: Protein phosphatase 2A (PPP2R4), PTPA (gene 5524); test: LTEA_HepaRG_PPP2R4: Life Technologies and Expression Analysis (LTEA) Assay for Protein phosphatase 2A (PPP2R4) using HepaRG (AID 2283522)
How it was run: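 Differentiated HepaRG cells in serum-free induction medium were exposed in duplicate for 48 h to eight concentrations, top 100 uM with half-log dilutions, in 0.5% DMSO. PPP2R4 mRNA was quantified by TaqMan qRT-PCR, normalized to ACTB, GAPDH and POLR2A.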

[16] = read-out: Phosphatase and tensin (PTEN), PTEN (gene 5728); test: LTEA_HepaRG_PTEN: Life Technologies and Expression Analysis (LTEA) Assay for Phosphatase and tensin (PTEN) using HepaRG (AID 2283523)
How it was run: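 HepaRG cells, 48 h after plating, exposed in duplicate for 48 h in serum-free induction medium to 8 half-log concentrations up to 100 uM (0.5% DMSO). PTEN mRNA by qRT-PCR, normalized to ACTB, GAPDH, POLR2A; bidirectional fit versus DMSO.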

[17] = read-out: MicroRNA 122 (MIR122), gene 406906; test: LTEA_HepaRG_MIR122: Life Technologies and Expression Analysis (LTEA) Assay for MicroRNA 122 (MIR122) using HepaRG (AID 2283516); note: the transcript read is the microRNA miR-122
How it was run: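 Differentiated human HepaRG cells were exposed 48 h in serum-free induction medium to eight half-log concentrations (top 100 uM, 0.5% DMSO). Transcript level was measured by TaqMan qRT-PCR, normalized to ACTB, GAPDH and POLR2A, and fitted bidirectionally versus DMSO.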

[18] = read-out: Paternally Expressed 10 (PEG10), PEG10 (gene 23089); test: LTEA_HepaRG_PEG10: Life Technologies and Expression Analysis (LTEA) Assay for Paternally Expressed 10 (PEG10) using HepaRG (AID 2283520)
How it was run: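 Differentiated HepaRG cells, plated 48 h then switched to serum-free induction medium, were exposed in duplicate for 48 h to eight half-log concentrations topping at 100 uM in 0.5% DMSO. PEG10 mRNA was quantified by TaqMan qRT-PCR, normalised to ACTB, GAPDH and POLR2A.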

Measured: AC50

Chain of Nuclear factor NF-kappa-B p105 subunit (Homo sapiens) (P19838 whole entry, looked up): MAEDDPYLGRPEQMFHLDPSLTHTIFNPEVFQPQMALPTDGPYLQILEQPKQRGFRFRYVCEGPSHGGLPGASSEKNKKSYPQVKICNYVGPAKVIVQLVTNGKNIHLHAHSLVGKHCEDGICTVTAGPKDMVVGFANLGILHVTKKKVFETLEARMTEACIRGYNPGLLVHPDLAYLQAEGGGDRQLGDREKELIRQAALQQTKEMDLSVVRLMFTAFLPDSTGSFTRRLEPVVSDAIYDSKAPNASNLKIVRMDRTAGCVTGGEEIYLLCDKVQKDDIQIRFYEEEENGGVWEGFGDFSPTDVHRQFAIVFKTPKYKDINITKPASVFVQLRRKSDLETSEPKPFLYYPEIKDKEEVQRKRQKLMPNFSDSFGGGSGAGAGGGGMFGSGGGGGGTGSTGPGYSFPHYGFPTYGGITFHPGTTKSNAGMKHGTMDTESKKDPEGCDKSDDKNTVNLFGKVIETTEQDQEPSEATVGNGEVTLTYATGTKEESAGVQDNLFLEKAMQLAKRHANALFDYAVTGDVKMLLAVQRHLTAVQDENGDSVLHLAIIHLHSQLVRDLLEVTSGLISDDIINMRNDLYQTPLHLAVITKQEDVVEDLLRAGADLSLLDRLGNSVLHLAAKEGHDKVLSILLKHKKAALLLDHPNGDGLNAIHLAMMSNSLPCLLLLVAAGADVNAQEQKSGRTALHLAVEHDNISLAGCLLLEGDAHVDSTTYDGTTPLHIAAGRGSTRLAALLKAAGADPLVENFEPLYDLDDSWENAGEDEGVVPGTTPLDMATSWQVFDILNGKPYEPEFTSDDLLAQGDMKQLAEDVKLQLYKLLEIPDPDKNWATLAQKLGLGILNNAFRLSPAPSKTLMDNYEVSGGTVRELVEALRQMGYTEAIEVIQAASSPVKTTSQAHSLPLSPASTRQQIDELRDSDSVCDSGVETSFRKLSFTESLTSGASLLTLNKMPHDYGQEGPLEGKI

COc1ccc(-n2nc(C(F)F)cc2-c2ccc(S(C)=O)cc2)cc1 (stereo not given)
active: [11] 31.1 µM
not listed: [17] | [18]
inactive: all other assays above

CCCCCCCCCCCCc1ccccc1
not listed: [13] | [17] | [18]
inactive: all other assays above

CCOCCO
not listed: [4] | [6] | [13]
inactive: all other assays above

CC(=O)OC[C@H]1O[C@@](COC(C)=O)(O[C@H]2O[C@H](COC(C)=O)[C@@H](OC(C)=O)[C@H](OC(C)=O)[C@H]2OC(C)=O)[C@@H](OC(C)=O)[C@@H]1OC(C)=O
not listed: [14]
inactive: all other assays above

COC(=O)CC(=O)OC
active: [18] 50 µM
not listed: [13] | [14] | [17]
inactive: all other assays above

CCCCCCCCO
active: [7] 83.9 µM
not listed: [14] | [17] | [18]
inactive: all other assays above

CCOC(=O)CC(CC(=O)OCC)(OC(C)=O)C(=O)OCC
not listed: [17] | [18]
inactive: all other assays above

O=C1CCCCCN1
not listed: [6] | [13] | [17] | [18]
inactive: all other assays above

Cn1c(=O)c2c(ncn2C)n(C)c1=O
not listed: [4] | [14] | [18]
inactive: all other assays above

C[C@](N)(Cc1ccc(O)c(O)c1)C(=O)O
not listed: [6] | [13] | [18]
inactive: all other assays above

CC(C)CCCCCCOC(=O)c1ccc(C(=O)OCCCCCCC(C)C)c(C(=O)OCCCCCCC(C)C)c1
not listed: [14] | [17] | [18]
inactive: all other assays above

CC(C)=CCC/C(C)=C/CO
not listed: [17] | [18]
inactive: all other assays above

COCCOCCOCCOC
not listed: [6]
inactive: all other assays above

On1ccccc1=S
not listed: [4] | [18]
inactive: all other assays above
